SMILES strings stand for the structures. Unmarked numbers belong to inactive results. The rule behind the calls is not given here.

Sequence of Pantothenate synthetase (Mycobacterium tuberculosis (strain ATCC 25618 / H37Rv)) (P9WIL5 whole entry, looked up): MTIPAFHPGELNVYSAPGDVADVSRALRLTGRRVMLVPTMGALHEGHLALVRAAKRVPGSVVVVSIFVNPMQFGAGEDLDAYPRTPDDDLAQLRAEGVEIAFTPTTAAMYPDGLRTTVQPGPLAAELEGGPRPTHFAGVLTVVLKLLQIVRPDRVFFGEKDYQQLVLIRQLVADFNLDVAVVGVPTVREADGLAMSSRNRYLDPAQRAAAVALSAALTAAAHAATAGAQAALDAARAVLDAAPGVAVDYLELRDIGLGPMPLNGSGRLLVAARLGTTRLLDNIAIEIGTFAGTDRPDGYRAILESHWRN

The test concerns the target Pantothenate synthetase (Mycobacterium tuberculosis (strain ATCC 25618 / H37Rv)) (UniProt P9WIL5). In words: Coupled enzyme confirmation of inhibitors against recombinant Mtb PanC (AID 375).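 Note: 0% = full reaction with vehicle and 100% = no enzyme background.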 To be noted: coupled enzyme assay; at 10 µM, active compounds read high.
Broadly, the inhibition is the drop in the measured response relative to a control, in per cent. In the case of `Nc1cc(-c2ccccc2)ccc1O`, the inhibition is 1%.

`CCC(C)NC(=O)C1(C)CCC(=O)N1Cc1ccccc1OC` (stereo not given): the inhibition was 10%.

For `Cc1nn(C(=O)c2ccc3c(c2)OCO3)c(N)c1-c1ccccc1`, the inhibition is 0%.

Regarding `Cc1ccc(S(=O)(=O)c2nc(-c3ccco3)oc2SCC(=O)NCC2CCCO2)cc1` (stereo not given), the inhibition was 0%.

`CC(C)(Oc1ccc(Cl)cc1)C(=O)NC1CCSC1=O` (stereo not given): the inhibition is 0%.

As for `Nc1cc(=O)[nH]c(SCC(=O)Nc2ccc(Br)cc2)n1`, the inhibition is 2%.

`COc1ccc(CNc2nc3nc(C)cc(C)n3n2)cc1OC`: the inhibition is 1%.

Consider `COCCCN1C(=O)C(O)=C(C(=O)c2ccco2)C1c1ccc(Br)cc1` (stereo not given), for which the inhibition is 6%.

`COc1ccc(-c2cc(C(F)(F)F)n3ncc(C(=O)NCC4CCCO4)c3n2)cc1` (stereo not given): the inhibition was 0%.

Turning to `COc1ccc(N(C)C(=O)CCS(=O)(=O)c2cccc3nonc23)c(OC)c1`, the inhibition is 0%.

As for `Cc1ccc(N(Cc2ccco2)C(=O)c2cccc(S(=O)(=O)N(C)C)c2)cc1`, the inhibition is 5%.

In the case of `CC(C(=O)NC1CCCCCC1)N(c1ccccc1)S(C)(=O)=O` (stereo not given), the inhibition is 0%.

For the molecule `CCOC(=O)/N=C(/NC(=O)Nc1ccc(C(=O)OCC)cc1)OC`, the inhibition is 0%.

As for `Cc1ccc(Cn2nnc(C(=O)Nc3cccc(C)c3C)c2N)cc1`, the inhibition is 5%.

For `COc1ccc(CN(C(=O)c2cccs2)c2nccs2)cc1OC`, the inhibition is 3%.

For `CCOC(=O)c1cc2n(n1)C(C(F)(F)C(F)(F)F)CC(C)N2` (stereo not given), the inhibition is 1%.

Take `Clc1ccc(Cl)c(-c2nn3c(Cn4cnc5ccccc54)nnc3s2)c1`: the inhibition was 0%.

In the case of `CCN(C1CCCCC1)S(=O)(=O)c1ccc(OC)c(C)c1`, the inhibition is 0%.

For the molecule `CC(C)(C)NS(=O)(=O)c1ccc(CCC(=O)O)cc1`, the inhibition was 0%.

In the case of `O=c1c2cn[nH]c2nc(SCc2ccc3c(c2)OCCO3)n1-c1ccccc1`, the inhibition was 3%.

`COc1ccc(CN2C(=O)CN=C2Nc2ccc(C)cc2C)cc1`: the inhibition is 6%.

For `Cn1c(Cl)cnc1C1CC(=O)c2cc(Cl)ccc2O1` (stereo not given), the inhibition is 7%.

For `CC1CN(c2nc3ccccc3nc2C(C#N)C(=O)NCc2ccc3c(c2)OCO3)CC(C)O1` (stereo not given), the inhibition is 0%.

Consider `Fc1ccc(C(c2ccc(F)cc2)N2CCN(C/C=C/c3ccccc3)CC2)cc1`, for which the inhibition is 0%.

As for `CC(=O)c1nnn(-c2nc(N3CCCC3)nc(N(c3ccccc3)c3ccccc3)n2)c1C`, the inhibition was 0%.

Take `CCN(c1ccc2c(c1)OCO2)S(=O)(=O)c1cc(Br)cc2c1N(C(=O)C1CC1)CC2`: the inhibition is 0%.

Take `COc1ccccc1N(CC(=O)NC1CCCC1)C(=O)CCC(=O)Nc1cc(C)on1`: the inhibition is 0%.

As for `CCOC(=O)c1sc(NC(=O)CSc2nnc3c4ccccc4n(CC)c3n2)nc1C`, the inhibition is 3%.

For `CC(C)Cn1c(=O)c(C2=NS(=O)(=O)c3ccccc3N2)c(O)c2ccccc21`, the inhibition is 2%.

Consider `COc1ccc(OC)c(NC(=O)c2cn(C)c(=O)c3cc(OC)c(OC)cc23)c1`, for which the inhibition is 1%.

As for `COc1ccc(-c2coc3c(CN4CCCCC4)c(O)c(CN4CCCCC4)c(O)c3c2=O)cc1`, the inhibition is 0%.

As for `CCc1ccc(NC(=O)C2CC(=O)N(C(C)C)C2)cc1` (stereo not given), the inhibition is 0%.

Take `CCCCCC(=O)N1CC2(C)CN(C(=O)CCCCC)CC(C)(C1)C2=O`: the inhibition was 0%.

On to `COc1ccc(OCC(=O)Nc2ccc(N3CCOCC3)c(Cl)c2)cc1`, for which the inhibition is 0%.

As to `Cc1ccccc1Cc1c(C)nc2c(C(=O)N3CCN(Cc4ccc5c(c4)OCO5)CC3)cnn2c1C`, the inhibition was 5%.

As to `CC(C)OC(=O)CSc1nnc(Cc2ccccc2)n1Cc1ccco1`, the inhibition was 8%.

`COc1ccc(CN(C(=O)c2oc3ccccc3c2C)C2CCS(=O)(=O)C2)cc1` (stereo not given): the inhibition is 0%.

In the case of `COc1ccc(CCNC(=O)c2cnc3scc(C)n3c2=O)cc1OC`, the inhibition was 0%.

For the molecule `O=C(CSc1nnc(-c2ccco2)c(-c2ccco2)n1)Nc1ccccc1`, the inhibition was 2%.

`Cc1nc(SCC(=O)NCc2ccco2)c2c(C)c(C)sc2n1`: the inhibition was 5%.

These data come from PubChem BioAssay.
